According to PubChem BioAssay:
Entries with a potency or affinity are not part of this list. Inconclusive results are not listed. The source made the active and inactive calls.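 Rule for the calls, unless noted: active = a dose-response fit showing signal loss, with half-maximal concentration no higher than twice the top tested dose; inconclusive = flat fit between 30% and 70% signal loss, or poor fit; inactive = the rest.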

Key:
[1] = fungal growth arrest, C. neoformans – Alamar Blue, cherry-picks, dose response (AID 686998;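 active = falling signal with fitted half-maximal potency no higher than twice the top valid tested dose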)
[2] = C. neoformans lysis by adenylate kinase leakage – AK release luminescence, cherry-picks, dose response (AID 687000;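 active = fitted dose curve reaches 40% lysis signal rise at or below the highest valid concentration tested for that sample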;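 note: luminescent detection of adenylate kinase leaking from lysed yeast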)
[3] = viability loss in HepG2 hepatoma cells – cell-based, cherry-picks, set 2, cytotoxicity control, dose response (AID 687002)
[4] = viability loss in HeLa cells – cell-based, ATP luminescence, cherry-pick samples, cytotoxicity control, dose response (AID 687004;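 active = a fitted half-maximal concentration no higher than twice the top valid tested dose, with signal falling as cells die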)

Measured: outcome

C[C@H]1CN([C@@H](C)CO)C(=O)Cc2cc(NS(=O)(=O)c3ccc(F)cc3)ccc2O[C@@H]1CN(C)S(=O)(=O)c1ccc(F)cc1
inactive: all assays above

CCCNC(=O)N1[C@@H](CO)[C@@H](c2ccc(-c3ccccc3)cc2)[C@@H]1CNC(C)=O
inactive: all assays above

COc1ccc(NC(=O)c2noc(C(C)C)c2[N+](=O)[O-])cc1
inactive: all assays above

Cc1ccc(OCC(=O)NCc2ccccc2)cc1
inactive: all assays above

COCC(=O)Nc1ccc2c(c1)OC[C@@H](C)N(C(=O)Cc1cccnc1)C[C@H](C)[C@@H](OC)CN(C)C2=O
inactive: all assays above

CCC(C)(C(=O)Nc1ccccc1C)N(C(=O)CNC(C)=O)c1ccc(C)cc1 (centres undefined)
inactive: all assays above

C[C@@H]1CN([C@H](C)CO)C(=O)c2cccc(NC(=O)C3CC3)c2O[C@H]1CN(C)Cc1ccc(C(=O)O)cc1
inactive: all assays above

O=C(C[C@@H]1CC[C@H](NC(=O)Cc2ccccn2)[C@H](CO)O1)NCCc1ccccc1
inactive: all assays above

CCOC(=O)CNC(=O)CSc1ncnc2c1cnn2-c1ccc(OC)cc1
inactive: all assays above

C[C@H]1CN([C@@H](C)CO)S(=O)(=O)c2ccc(C#Cc3cccc(F)c3)cc2O[C@@H]1CN(C)C
inactive: all assays above

O=C([C@H]1[C@H](CO)[C@H]2Cn3c(cccc3=O)[C@@H]1N2Cc1cccc(Cl)c1)N1CCOCC1
inactive: all assays above

O=C(c1cccc(F)c1)N1CCCCN2[C@@H](CO)[C@H](c3ccc(-c4ccncc4)cc3)[C@@H]2C1
inactive: all assays above

C[C@H]1CN([C@@H](C)CO)C(=O)Cc2cc(NC(=O)Nc3ccccc3)ccc2O[C@@H]1CN(C)C(=O)Nc1ccc2c(c1)OCO2
inactive: all assays above

Cc1noc(C)c1NC(=O)Nc1ccc2c(c1)C(=O)N([C@H](C)CO)C[C@@H](C)[C@H](CN(C)C(=O)Nc1ccc(F)cc1)OCCCC[C@@H](C)O2
inactive: all assays above

CC=Cc1ccc2n(c1=O)C[C@@H]1[C@@H](CO)[C@H](C(=O)N3CCCCC3)N(Cc3ccccc3)[C@H]21 (mixture of isomers)
inactive: all assays above

CC(C)NC(=O)Nc1ccc2c(c1)C(=O)N([C@@H](C)CO)C[C@@H](C)[C@@H](CN(C)S(=O)(=O)c1ccc(Cl)cc1)OCCCC[C@@H](C)O2
inactive: all assays above

CO[C@H]1CN(C)C(=O)c2cc(NS(=O)(=O)c3ccc(C)cc3)ccc2OC[C@@H](C)N(C(=O)NC(C)C)C[C@@H]1C
inactive: all assays above

CNC[C@@H]1Oc2c(NS(=O)(=O)c3cccs3)cccc2C(=O)N([C@@H](C)CO)C[C@H]1C
inactive: all assays above

COC(=O)N(C)C[C@H]1OCc2cn(nn2)CCCC(=O)N([C@H](C)CO)C[C@@H]1C
inactive: all assays above

Cc1nnc(NC(=O)CSc2ncnc3c2cnn3-c2ccccc2C)s1
inactive: all assays above

O=C([C@@H]1[C@@H](CO)[C@@H]2Cn3c(cccc3=O)[C@H]1N2Cc1cccc(Cl)c1)N1CCOCC1
inactive: all assays above

CNC(=O)C[C@H]1CC[C@H]2[C@H](COc3ccc(NC(=O)Nc4ccccc4)cc3C(=O)N2C)O1
inactive: all assays above

CO[C@H]1CN(C)C(=O)c2cc(NS(=O)(=O)c3ccc(C)cc3)ccc2OC[C@H](C)N(C)C[C@H]1C
inactive: all assays above

Cc1ccc(S(=O)(=O)Nc2ccc3c(c2)C(=O)N([C@@H](C)CO)C[C@@H](C)[C@@H](CN(C)S(=O)(=O)c2ccc(Cl)cc2)OCCCC[C@H](C)O3)cc1
inactive: all assays above

Cc1cccc(NC(=O)C2NC(=O)CC2c2ccccc2)c1C (centres undefined)
inactive: all assays above

CCOc1cc(/C=N/NC(=O)CCCC(=O)NC2CCCCC2)ccc1O
inactive: all assays above

NC(=O)CN(c1ccccc1)S(=O)(=O)c1ccc(F)cc1
inactive: all assays above

CCn1cc(C(=O)N(C)c2ccc(OC)cc2OC)c2cc(OC)c(OC)cc2c1=O
inactive: all assays above

COc1ccc(C#Cc2ccc3c(c2)O[C@H](CN(C)C(=O)Nc2cccc(OC)c2)[C@H](C)CN([C@@H](C)CO)S3(=O)=O)cc1
inactive: all assays above

CN1CCc2c(sc(N)c2C(=O)c2ccc(Cl)cc2)C1
inactive: all assays above

COc1ccc(-c2cnc3c(c2)C(=O)N([C@@H](C)CO)C[C@H](C)[C@@H](CN(C)S(C)(=O)=O)O3)cc1
inactive: all assays above

COc1cccc(S(=O)(=O)N(C)C[C@@H]2Oc3ncc(-c4cccc(F)c4)cc3C(=O)N([C@H](C)CO)C[C@@H]2C)c1
inactive: all assays above

CC(C)NC(=O)Nc1ccc2c(c1)C(=O)N([C@@H](C)CO)C[C@@H](C)[C@H](CN(C)Cc1ccncc1)OCCCC[C@@H](C)O2
inactive: all assays above

O=S(=O)(NC[C@@H]1[C@@H](c2ccccc2)[C@H](CO)N1CC1CC1)c1ccccc1
inactive: all assays above

COC(=O)N(C)C[C@H]1OCc2cn(nn2)CCCC(=O)N([C@@H](C)CO)C[C@@H]1C
inactive: all assays above

CCCC(=O)N1CCCC1(C)C(=O)Nc1cc(C)ccc1C (centres undefined)
inactive: all assays above

CO[C@@H]1CN(C)C(=O)c2ccc(NC(=O)C3CC3)cc2OC[C@H](C)N(Cc2ccc(F)cc2)C[C@H]1C
inactive: all assays above

COc1ccccc1NC(=O)N[C@H]1CC[C@@H](CCn2cc(-c3ccccc3OC)nn2)O[C@@H]1CO
inactive: all assays above

C[C@@H]1CCCCO[C@@H](CN(C)Cc2ccc3c(c2)OCO3)[C@@H](C)CN([C@H](C)CO)C(=O)c2cc(NS(=O)(=O)c3ccc(F)cc3)ccc2O1
inactive: all assays above

O=C(C[C@@H]1CC[C@@H]2[C@H](COC[C@H](O)CN2Cc2cccc(C(F)(F)F)c2)O1)NCc1ccccc1
inactive: all assays above

COc1cccc(C2CC(c3cccs3)=NN2C(=O)c2ccco2)c1O (centres undefined)
inactive: all assays above

O=C(c1cc(Br)ccc1Cl)N1CCN(c2ccccn2)CC1
inactive: all assays above

CC(NC(=O)COc1ccc([N+](=O)[O-])cc1)c1ccccc1 (centres undefined)
inactive: all assays above

CNC(=O)C[C@@H]1CC[C@H]2[C@@H](COC[C@H](O)CN2C(=O)Nc2ccc3c(c2)OCO3)O1
inactive: all assays above

CN1C(=O)c2cc(NS(=O)(=O)c3cccc(F)c3)ccc2OC[C@H]2O[C@H](CC(=O)O)CC[C@H]21
inactive: all assays above

C[C@@H]1CN([C@@H](C)CO)C(=O)c2cccc(NC(=O)Nc3ccccc3)c2O[C@H]1CN(C)S(=O)(=O)c1cn(C)cn1
inactive: all assays above

COc1ccccc1C#Cc1ccc2c(c1)O[C@@H](CN(C)C(C)=O)[C@@H](C)CN([C@H](C)CO)S2(=O)=O
inactive: all assays above

CO[C@H]1CN(C)C(=O)c2ccc(NC(=O)C3CC3)cc2OC[C@@H](C)N(Cc2ccc(F)cc2)C[C@@H]1C
inactive: all assays above

C[C@H]1CN([C@@H](C)CO)C(=O)c2cc(NC(=O)Nc3ccc4c(c3)OCO4)ccc2O[C@@H]1CN(C)CC1CCCCC1
inactive: all assays above

CCCNC(=O)N1C[C@@H](O)COC[C@H]2O[C@H](CC(=O)N3CCN(C)CC3)CC[C@@H]21
inactive: all assays above

COCCNC(=O)C[C@@H]1C[C@@H]2c3cc(NC(=O)C4CCOCC4)ccc3O[C@@H]2[C@@H](CO)O1
inactive: all assays above

CCCC#Cc1cnc2c(c1)C(=O)N([C@@H](C)CO)C[C@H](C)[C@H](CN(C)C(=O)Nc1cccc(F)c1)O2
inactive: all assays above

C[C@@H]1CCCCO[C@H](CN(C)Cc2ccncc2)[C@@H](C)CN([C@H](C)CO)C(=O)c2cc(N(C)C)ccc2O1
inactive: all assays above

O=C(Nc1cccc(F)c1)N[C@H]1CC[C@@H](CCNS(=O)(=O)c2cccc(Cl)c2)O[C@@H]1CO
inactive: all assays above

C[C@@H]1CCCCO[C@@H](CN(C)CC2CCCCC2)[C@@H](C)CN([C@@H](C)CO)C(=O)c2cc(NS(=O)(=O)c3ccccc3)ccc2O1
inactive: all assays above

COc1ccc(NC(=O)Nc2ccc3c(c2)C(=O)N([C@H](C)CO)C[C@@H](C)[C@@H](CN(C)S(=O)(=O)c2ccc(Cl)cc2)OCCCC[C@H](C)O3)cc1
inactive: all assays above
